In the supplement of paper PMC10849652:
For part of these data: The full data set covers some 7,900 targets. This sample favours those with a hit. For part of these data: About 0.6% of all pairs of compound and target were hits. Values without a mark were called inactive. For part of these data: Of roughly 8,800 targets only a part is listed; those with a hit were picked by preference. For part of these data: About 0.5% of all pairs of compound and target were hits.

Columns and labels:
[1] = compound: C1=CC=C(C=C1)[C@H](COC2=CC3=C(C=C2)NC(=O)N3)NC(=O)C4=CC=CN(C4=O)CC5=CC(=C(C=C5)F)F; assay: log2 fold change, soluble protein after heating vs DMSO (PISA); higher = thermal stabilisation; K562 lysate, 10 uM; active = over 0.2 and 3.5 SD of the protein, either way, in both replicates (recomputed)
Procedure, shortened: (§1)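 Values give the log-two fold change in thermal stability against solvent controls, from duplicates. Crude K562 extract at 1 mg/mL protein, made by dounce homogenisation in PBS pH 7.4 with 1 mM MgCl2, was treated with 10 μM compound for 30 min. After 3 min heating across 48°C-58°C, aliquots were pooled, adjusted to 0.5% NP-40 at 4°C and centrifuged at 21,000xg for 90 min. The supernatant was measured by TMTpro 16plex LC-MS/MS with channel sums equalised.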

[2] = compound: CC1=C(SC2=C1C(=N[C@H](C3=NN=C(N32)C)CC(=O)N)C4=CC=C(C=C4)Cl)C; assay: as above
Procedure, shortened: as §1

[3] = compound: Cc1sc2c(c1C)C(c1ccc(Cl)cc1)=N[C@@H](CC(=O)OC(C)(C)C)c1nnc(C)n1-2; assay: as above
Procedure, shortened: as §1

[4] = compound: c1ccc([C@@H]2C[C@H]2NC2CCNCC2)cc1; assay: as above
Procedure, shortened: as §1

[5] = compound: C1=CC=C(C=C1)[C@H](COC2=CC3=C(C=C2)NC(=O)N3)NC(=O)C4=CC=CN(C4=O)CC5=CC(=C(C=C5)F)F; assay: log2 fold change, soluble protein after heating vs DMSO (PISA); higher = thermal stabilisation; K562 cells, 10 uM, 30 min; active = over 0.2 and 3.5 SD of the protein, either way, in both replicates (recomputed)
Procedure, shortened: (§2)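 Thermal stability values are relative to control samples and come from duplicates. They are expressed as log2 fold changes. For measurement, K562 cells (2×10^6 cells/mL) received 10 μM compound for 30 min, and aliquots were heated for 3 min over 48°C-58°C, pooled, and extracted at 4°C in PBS with 0.5% NP-40. Soluble protein, the supernatant after 21,000xg for 90 min, was quantified by TMTpro 16plex LC-MS/MS with equalised channel sums.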

[6] = compound: CC1=C(SC2=C1C(=N[C@H](C3=NN=C(N32)C)CC(=O)N)C4=CC=C(C=C4)Cl)C; assay: as above
Procedure, shortened: as §2

[7] = compound: CC1=C2C(=CC=C1)N=C(N(C2=O)C3=CC=CC=C3C)CN4C=NC5=C(N=CN=C54)N; assay: as above
Procedure, shortened: as §2

[8] = compound: Cc1sc2c(c1C)C(c1ccc(Cl)cc1)=N[C@@H](CC(=O)OC(C)(C)C)c1nnc(C)n1-2; assay: as above
Procedure, shortened: as §2

[9] = compound: c1ccc([C@@H]2C[C@H]2NC2CCNCC2)cc1; assay: as above
Procedure, shortened: as §2

[10] = compound: CC1=C2C(=CC=C1)N=C(N(C2=O)C3=CC=CC=C3C)CN4C=NC5=C(N=CN=C54)N; assay: log2 fold change, soluble protein after heating vs DMSO (PISA); higher = thermal stabilisation; K562 lysate, 10 uM; active = over 0.2 and 3.5 SD of the protein, either way, in both replicates (recomputed)
Procedure, shortened: as §1

ANXA2 (UniProt H0YL33)
log2 fold change [1]: 0.079 | log2 fold change [2]: -0.079 | log2 fold change [3]: -0.135 | log2 fold change [4]: 0.466

ZADH2 (UniProt Q8N4Q0)
log2 fold change [5]: 0.012 | log2 fold change [6]: -0.039 | log2 fold change [7]: -0.076 | log2 fold change [8]: -0.026 | log2 fold change [9]: 0.008

ANKRD10 (UniProt Q9NXR5)
log2 fold change [1]: -0.131 | log2 fold change [2]: -0.027 | log2 fold change [10]: 0.025 | log2 fold change [3]: 0.06 | log2 fold change [4]: -0.019

ANKRD44 isoform 2 (UniProt Q8N8A2)
log2 fold change [1]: -0.032 | log2 fold change [2]: -0.045 | log2 fold change [10]: 0.019 | log2 fold change [4]: -1 (active)

ZCCHC17 (UniProt Q9NP64)
log2 fold change [7]: -0.124

ZC3H8 (UniProt Q8N5P1)
log2 fold change [5]: 0.095 | log2 fold change [6]: -0.089 | log2 fold change [7]: -0.084 | log2 fold change [8]: 0.091 | log2 fold change [9]: 0

ZBTB17 isoform 2 (UniProt Q13105)
log2 fold change [5]: -0.08 | log2 fold change [8]: -0.019

YES1 (UniProt P07947)
log2 fold change [5]: 0.025 | log2 fold change [6]: -0.056 | log2 fold change [7]: 0.126 | log2 fold change [8]: -0.005 | log2 fold change [9]: -0.038

YBX1 (UniProt P67809)
log2 fold change [5]: 0.105 | log2 fold change [6]: -0.228 | log2 fold change [7]: -0.143 | log2 fold change [8]: 0.115 | log2 fold change [9]: 0.052

ZDHHC20 (UniProt Q5W0Z9)
log2 fold change [5]: -0.023 | log2 fold change [6]: -0.001 | log2 fold change [7]: -0.047 | log2 fold change [8]: -0.061 | log2 fold change [9]: 0.067

ZER1 (UniProt Q7Z7L7)
log2 fold change [5]: 0 | log2 fold change [6]: -0.007 | log2 fold change [7]: 0.018 | log2 fold change [8]: -0.064 | log2 fold change [9]: -0.03

YWHAZ (UniProt P63104)
log2 fold change [5]: -0.012 | log2 fold change [6]: 0.035 | log2 fold change [7]: -0.031 | log2 fold change [8]: -0.033 | log2 fold change [9]: -0.025

ZNF579 (UniProt Q8NAF0)
log2 fold change [5]: 0.05 | log2 fold change [6]: -0.074 | log2 fold change [7]: -0.025 | log2 fold change [8]: 0.151 | log2 fold change [9]: -0.147

ZMAT2 (UniProt Q96NC0)
log2 fold change [5]: 0.029 | log2 fold change [6]: -0.025 | log2 fold change [7]: -0.009 | log2 fold change [8]: -0.042 | log2 fold change [9]: -0.016

ZFAND5 (UniProt O76080)
log2 fold change [5]: -0.025 | log2 fold change [6]: -0.21 | log2 fold change [7]: -0.129 | log2 fold change [8]: -0.024 | log2 fold change [9]: 0.143

ZNF143 (UniProt P52747)
log2 fold change [5]: 0.015 | log2 fold change [6]: -0.013 | log2 fold change [7]: -0.022 | log2 fold change [8]: 0.064 | log2 fold change [9]: 0.107

YIPF5 isoform 3 (UniProt Q969M3)
log2 fold change [5]: 0 | log2 fold change [6]: 0.025 | log2 fold change [7]: 0.018 | log2 fold change [8]: 0.002 | log2 fold change [9]: 0.08

ZYG11B (UniProt Q9C0D3)
log2 fold change [5]: 0.057 | log2 fold change [6]: 0.086 | log2 fold change [7]: 0.011 | log2 fold change [8]: -0.02 | log2 fold change [9]: 0.044

YWHAZ (UniProt E7ESK7)
log2 fold change [5]: 0.066 | log2 fold change [6]: 0.009 | log2 fold change [8]: 0.083 | log2 fold change [9]: 0.052

ZNF609 (UniProt O15014)
log2 fold change [5]: 0.035 | log2 fold change [6]: -0.008 | log2 fold change [7]: 0.148 | log2 fold change [8]: 0.14 | log2 fold change [9]: 0.073

ZBTB21 (UniProt Q9ULJ3)
log2 fold change [5]: -0.215 | log2 fold change [6]: -0.152 | log2 fold change [7]: 0.058 | log2 fold change [8]: 0.244 | log2 fold change [9]: 0.006

ZEB2 (UniProt O60315)
log2 fold change [5]: -0.125 | log2 fold change [7]: 0.137 | log2 fold change [8]: 0.368

ZDHHC8 isoform 3 (UniProt Q9ULC8)
log2 fold change [5]: 0.105 | log2 fold change [8]: 0

ZDHHC5 (UniProt Q9C0B5)
log2 fold change [5]: 0.015 | log2 fold change [6]: 0.007 | log2 fold change [7]: 0.04 | log2 fold change [8]: -0.013 | log2 fold change [9]: 0.077

ZFAND6 (UniProt Q6FIF0)
Chain of UniProt Q6FIF0 (Q6FIF0 whole entry, looked up): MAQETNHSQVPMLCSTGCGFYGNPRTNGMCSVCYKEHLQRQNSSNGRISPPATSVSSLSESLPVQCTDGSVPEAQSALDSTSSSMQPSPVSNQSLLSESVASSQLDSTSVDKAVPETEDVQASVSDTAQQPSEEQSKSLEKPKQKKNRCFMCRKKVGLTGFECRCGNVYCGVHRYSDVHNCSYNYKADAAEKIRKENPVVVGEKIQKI
log2 fold change [5]: 0 | log2 fold change [6]: -0.015 | log2 fold change [7]: 0.042 | log2 fold change [8]: -0.143 | log2 fold change [9]: 0.004

ZC3H18 (UniProt Q86VM9)
Chain of UniProt Q86VM9 (Q86VM9 whole entry, looked up): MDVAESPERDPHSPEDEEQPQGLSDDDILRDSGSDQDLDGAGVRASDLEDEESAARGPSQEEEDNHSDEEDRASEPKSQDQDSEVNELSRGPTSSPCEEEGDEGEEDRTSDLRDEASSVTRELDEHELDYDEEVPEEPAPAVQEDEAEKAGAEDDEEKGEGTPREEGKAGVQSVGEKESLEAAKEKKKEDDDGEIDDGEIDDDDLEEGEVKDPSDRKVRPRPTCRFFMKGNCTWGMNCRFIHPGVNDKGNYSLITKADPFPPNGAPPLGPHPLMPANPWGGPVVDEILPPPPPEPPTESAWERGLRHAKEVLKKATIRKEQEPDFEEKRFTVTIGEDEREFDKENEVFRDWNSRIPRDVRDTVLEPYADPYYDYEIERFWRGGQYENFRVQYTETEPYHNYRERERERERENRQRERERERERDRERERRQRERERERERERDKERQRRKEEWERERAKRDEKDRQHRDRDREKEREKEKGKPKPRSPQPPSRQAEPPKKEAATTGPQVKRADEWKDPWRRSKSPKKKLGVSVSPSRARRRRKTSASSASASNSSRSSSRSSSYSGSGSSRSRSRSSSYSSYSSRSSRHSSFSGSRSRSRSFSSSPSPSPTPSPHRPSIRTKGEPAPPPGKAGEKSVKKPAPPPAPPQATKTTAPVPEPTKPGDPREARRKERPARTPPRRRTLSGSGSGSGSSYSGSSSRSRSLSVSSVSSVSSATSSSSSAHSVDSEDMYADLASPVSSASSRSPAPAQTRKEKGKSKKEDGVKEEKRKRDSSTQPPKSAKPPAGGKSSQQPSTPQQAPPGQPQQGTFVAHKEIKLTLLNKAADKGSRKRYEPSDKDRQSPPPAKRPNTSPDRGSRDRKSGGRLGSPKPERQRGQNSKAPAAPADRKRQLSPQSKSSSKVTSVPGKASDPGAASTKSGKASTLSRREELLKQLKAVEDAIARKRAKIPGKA
log2 fold change [5]: 0.032 | log2 fold change [6]: -0.031 | log2 fold change [7]: 0.035 | log2 fold change [8]: 0.021 | log2 fold change [9]: 0.047

ZDHHC17 (UniProt Q8IUH5)
Chain of UniProt Q8IUH5 (Q8IUH5 whole entry, looked up): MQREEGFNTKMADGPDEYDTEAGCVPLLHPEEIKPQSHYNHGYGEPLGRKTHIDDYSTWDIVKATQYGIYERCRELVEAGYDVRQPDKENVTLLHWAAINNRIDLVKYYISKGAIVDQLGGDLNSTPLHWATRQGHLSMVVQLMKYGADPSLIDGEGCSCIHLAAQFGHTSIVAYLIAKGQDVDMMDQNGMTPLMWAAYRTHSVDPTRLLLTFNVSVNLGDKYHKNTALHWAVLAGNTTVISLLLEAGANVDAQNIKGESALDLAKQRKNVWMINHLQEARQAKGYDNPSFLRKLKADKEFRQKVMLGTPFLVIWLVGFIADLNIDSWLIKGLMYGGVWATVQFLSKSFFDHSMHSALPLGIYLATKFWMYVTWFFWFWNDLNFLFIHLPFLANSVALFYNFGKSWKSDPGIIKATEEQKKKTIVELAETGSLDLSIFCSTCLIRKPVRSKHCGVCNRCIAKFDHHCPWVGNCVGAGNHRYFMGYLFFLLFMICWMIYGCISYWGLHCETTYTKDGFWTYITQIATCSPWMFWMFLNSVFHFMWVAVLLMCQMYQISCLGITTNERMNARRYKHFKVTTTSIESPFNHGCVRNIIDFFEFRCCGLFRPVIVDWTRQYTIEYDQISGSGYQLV
log2 fold change [5]: 0.014 | log2 fold change [6]: 0.062 | log2 fold change [7]: -0.082 | log2 fold change [8]: -0.039 | log2 fold change [9]: -0.011

ZFP91 (UniProt Q96JP5)
log2 fold change [5]: -0.038 | log2 fold change [6]: -0.221 | log2 fold change [7]: -0.052 | log2 fold change [8]: 0.096 | log2 fold change [9]: 0.03

YAE1 (UniProt Q9NRH1)
Chain of UniProt Q9NRH1 (Q9NRH1 whole entry, looked up): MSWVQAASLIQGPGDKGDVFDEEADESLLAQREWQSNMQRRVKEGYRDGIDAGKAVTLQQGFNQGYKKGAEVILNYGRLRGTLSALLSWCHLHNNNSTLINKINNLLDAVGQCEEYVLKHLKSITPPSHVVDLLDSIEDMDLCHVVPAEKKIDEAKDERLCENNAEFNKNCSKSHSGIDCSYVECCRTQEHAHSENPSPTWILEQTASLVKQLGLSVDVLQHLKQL
log2 fold change [5]: -0.021 | log2 fold change [6]: -0.111 | log2 fold change [7]: 0.016 | log2 fold change [8]: -0.014 | log2 fold change [9]: 0.095

ZW10 (UniProt O43264)
log2 fold change [5]: -0.044 | log2 fold change [6]: 0.044 | log2 fold change [7]: 0.018 | log2 fold change [8]: -0.004 | log2 fold change [9]: 0

ZBTB43 (UniProt O43298)
log2 fold change [5]: -0.105 | log2 fold change [6]: 0.013 | log2 fold change [7]: 0.055 | log2 fold change [8]: -0.097 | log2 fold change [9]: -0.08

ZFPL1 (UniProt O95159)
log2 fold change [5]: 0.09 | log2 fold change [6]: 0.084 | log2 fold change [7]: 0.063 | log2 fold change [8]: -0.042 | log2 fold change [9]: -0.032

ZNF512 (UniProt Q96ME7)
log2 fold change [6]: -0.117 | log2 fold change [9]: -0.363

YWHAB (UniProt P31946)
log2 fold change [5]: -0.024 | log2 fold change [6]: 0.024 | log2 fold change [7]: -0.01 | log2 fold change [8]: -0.004 | log2 fold change [9]: -0.03

YIPF4 (UniProt Q9BSR8)
log2 fold change [5]: -0.027 | log2 fold change [6]: 0.001 | log2 fold change [7]: -0.019 | log2 fold change [8]: 0.027 | log2 fold change [9]: 0.046

YOD1 (UniProt Q5VVQ6)
log2 fold change [5]: -0.071 | log2 fold change [6]: 0.035 | log2 fold change [7]: 0.063 | log2 fold change [8]: -0.005 | log2 fold change [9]: 0.046

ZMYM3 (UniProt Q14202)
log2 fold change [5]: -0.03 | log2 fold change [6]: 0.055 | log2 fold change [7]: -0.02 | log2 fold change [8]: 0.043 | log2 fold change [9]: 0.103

ZWILCH (UniProt Q9H900)
log2 fold change [5]: -0.077 | log2 fold change [6]: 0.036 | log2 fold change [7]: 0.063 | log2 fold change [8]: 0.037 | log2 fold change [9]: 0.002

YPEL5 (UniProt P62699)
Chain of UniProt P62699 (P62699 whole entry, looked up): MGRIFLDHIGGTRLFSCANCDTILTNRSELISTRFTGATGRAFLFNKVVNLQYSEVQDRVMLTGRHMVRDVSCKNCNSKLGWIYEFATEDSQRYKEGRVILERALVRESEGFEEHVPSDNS
log2 fold change [5]: -0.066 | log2 fold change [6]: 0.044 | log2 fold change [7]: 0.016 | log2 fold change [9]: -0.081

YLPM1 (UniProt P49750)
Chain of UniProt P49750 (P49750 whole entry, looked up): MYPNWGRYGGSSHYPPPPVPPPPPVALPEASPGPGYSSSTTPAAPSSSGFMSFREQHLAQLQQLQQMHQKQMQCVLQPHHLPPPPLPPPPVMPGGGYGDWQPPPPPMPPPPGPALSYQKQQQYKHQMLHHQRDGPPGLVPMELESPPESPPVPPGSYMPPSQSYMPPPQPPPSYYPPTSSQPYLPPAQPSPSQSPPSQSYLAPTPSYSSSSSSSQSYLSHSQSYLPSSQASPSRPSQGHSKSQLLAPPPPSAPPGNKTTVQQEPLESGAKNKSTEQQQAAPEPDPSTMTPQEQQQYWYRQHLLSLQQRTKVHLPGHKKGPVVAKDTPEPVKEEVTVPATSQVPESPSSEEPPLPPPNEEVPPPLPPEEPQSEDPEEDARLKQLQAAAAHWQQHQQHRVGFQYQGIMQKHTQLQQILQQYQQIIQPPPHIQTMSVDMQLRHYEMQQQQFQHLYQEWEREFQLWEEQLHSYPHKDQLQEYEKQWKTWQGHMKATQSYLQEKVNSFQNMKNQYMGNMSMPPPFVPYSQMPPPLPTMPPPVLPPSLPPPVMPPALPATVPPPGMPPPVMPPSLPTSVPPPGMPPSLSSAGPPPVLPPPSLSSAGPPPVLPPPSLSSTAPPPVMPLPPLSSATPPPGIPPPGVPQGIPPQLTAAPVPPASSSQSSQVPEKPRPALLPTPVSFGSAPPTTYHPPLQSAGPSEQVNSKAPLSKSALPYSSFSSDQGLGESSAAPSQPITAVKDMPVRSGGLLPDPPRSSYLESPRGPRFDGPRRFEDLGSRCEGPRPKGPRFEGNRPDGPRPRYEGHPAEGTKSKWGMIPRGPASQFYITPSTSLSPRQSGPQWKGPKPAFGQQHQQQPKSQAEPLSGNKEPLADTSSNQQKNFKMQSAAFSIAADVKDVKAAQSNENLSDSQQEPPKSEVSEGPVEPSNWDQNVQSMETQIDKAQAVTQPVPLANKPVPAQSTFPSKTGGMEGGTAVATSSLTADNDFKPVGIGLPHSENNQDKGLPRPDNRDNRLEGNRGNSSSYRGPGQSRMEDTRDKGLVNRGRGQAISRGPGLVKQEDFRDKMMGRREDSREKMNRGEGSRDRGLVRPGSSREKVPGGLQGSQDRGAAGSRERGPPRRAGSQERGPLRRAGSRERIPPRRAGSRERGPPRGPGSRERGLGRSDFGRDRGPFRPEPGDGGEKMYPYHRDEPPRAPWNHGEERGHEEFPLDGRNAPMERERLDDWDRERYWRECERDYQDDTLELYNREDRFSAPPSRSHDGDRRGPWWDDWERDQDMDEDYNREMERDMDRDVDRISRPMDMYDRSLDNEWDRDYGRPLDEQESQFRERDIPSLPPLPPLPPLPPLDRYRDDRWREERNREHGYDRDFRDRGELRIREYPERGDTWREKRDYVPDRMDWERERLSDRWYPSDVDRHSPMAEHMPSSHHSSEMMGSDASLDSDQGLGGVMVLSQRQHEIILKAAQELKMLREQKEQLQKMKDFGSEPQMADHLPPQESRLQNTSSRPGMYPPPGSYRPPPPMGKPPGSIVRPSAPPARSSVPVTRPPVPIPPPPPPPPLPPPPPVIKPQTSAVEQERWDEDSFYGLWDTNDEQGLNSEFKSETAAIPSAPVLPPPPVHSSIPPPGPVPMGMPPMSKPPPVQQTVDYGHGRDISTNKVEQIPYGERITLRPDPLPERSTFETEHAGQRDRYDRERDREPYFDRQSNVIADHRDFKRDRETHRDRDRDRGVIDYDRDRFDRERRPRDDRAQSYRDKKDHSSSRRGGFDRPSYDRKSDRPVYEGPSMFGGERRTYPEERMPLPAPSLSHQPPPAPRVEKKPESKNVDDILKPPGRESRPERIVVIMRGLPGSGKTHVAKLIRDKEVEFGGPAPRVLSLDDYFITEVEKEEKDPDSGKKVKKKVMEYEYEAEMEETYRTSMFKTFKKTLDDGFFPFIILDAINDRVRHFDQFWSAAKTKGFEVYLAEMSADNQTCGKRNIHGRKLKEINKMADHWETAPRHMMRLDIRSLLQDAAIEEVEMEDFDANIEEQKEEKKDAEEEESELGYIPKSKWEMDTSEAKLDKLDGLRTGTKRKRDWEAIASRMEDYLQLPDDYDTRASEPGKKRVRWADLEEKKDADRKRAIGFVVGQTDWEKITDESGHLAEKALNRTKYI
log2 fold change [5]: -0.092 | log2 fold change [6]: 0.11 | log2 fold change [7]: 0.104 | log2 fold change [8]: 0.005 | log2 fold change [9]: -0.052

ZNF580 (UniProt Q9UK33)
log2 fold change [7]: -0.16 | log2 fold change [8]: 0.029

ZDHHC7 isoform 2 (UniProt Q9NXF8)
Chain of UniProt Q9NXF8 (Q9NXF8 whole entry, looked up): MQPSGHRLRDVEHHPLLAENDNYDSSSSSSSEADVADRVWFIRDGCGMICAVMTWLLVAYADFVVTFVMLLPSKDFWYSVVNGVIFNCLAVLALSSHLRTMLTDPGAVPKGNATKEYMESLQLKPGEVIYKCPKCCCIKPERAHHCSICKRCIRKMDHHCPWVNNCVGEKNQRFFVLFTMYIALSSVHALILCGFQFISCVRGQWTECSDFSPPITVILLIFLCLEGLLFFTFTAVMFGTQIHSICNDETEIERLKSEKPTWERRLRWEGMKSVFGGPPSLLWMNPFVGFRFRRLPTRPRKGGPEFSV
log2 fold change [6]: 0.088 | log2 fold change [7]: 0.131 | log2 fold change [8]: 0.135 | log2 fold change [9]: 0.081

ZNF277 (UniProt Q9NRM2)
Chain of UniProt Q9NRM2 (Q9NRM2 whole entry, looked up): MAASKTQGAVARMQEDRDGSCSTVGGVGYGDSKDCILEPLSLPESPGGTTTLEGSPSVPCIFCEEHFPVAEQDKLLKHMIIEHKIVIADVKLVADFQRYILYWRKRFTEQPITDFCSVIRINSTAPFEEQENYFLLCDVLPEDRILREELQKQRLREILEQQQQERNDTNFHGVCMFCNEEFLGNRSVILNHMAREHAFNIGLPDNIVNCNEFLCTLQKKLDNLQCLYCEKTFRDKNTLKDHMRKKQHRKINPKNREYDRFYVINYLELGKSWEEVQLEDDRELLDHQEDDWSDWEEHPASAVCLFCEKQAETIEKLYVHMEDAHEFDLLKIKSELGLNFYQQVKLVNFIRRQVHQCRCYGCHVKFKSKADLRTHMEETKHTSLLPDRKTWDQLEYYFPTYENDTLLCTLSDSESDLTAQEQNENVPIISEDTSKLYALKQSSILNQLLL
log2 fold change [5]: -0.134 | log2 fold change [6]: 0.028 | log2 fold change [7]: -0.007 | log2 fold change [8]: 0.286 | log2 fold change [9]: 0
